HP1b binding inh = HTS for Inhibitors of HP1-beta Chromodomain Interactions with Methylated Histone Tails | Chromobox protein homolog 1 (Homo sapiens), P83916 | AlphaScreen HP1-beta / biotin-H3K9me3 peptide binding | Potency, µM (top dose mostly 114 µM), for the others: at the top dose activity change, negative = inhibition, hits mostly inhibitors | hit rate 0.56% among 390,000; further: potency means the concentration at half of the fitted maximal effect; nearly all actives have a fitted effect of over 70% in size
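Compound inhibition of the preformed complex between 50 nM HP1-beta and 50 nM biotinylated H3K9me3 peptide was read by AlphaScreen. Buffer was PBS pH 7.4 with 0.01% Tween-20. Incubations ran 30 min at room temperature, with 10 ug/mL donor/acceptor beads.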
BAZ2B block = qHTS Assay for Inhibitors of BAZ2B. Bromodomain adjacent to zinc finger domain protein 2B (Homo sapiens), Q9UIF8. AlphaScreen BAZ2B-H3K14Ac peptide displacement. Potency, µM (titrated, usually from 114 µM), without a hit: at the top dose activity change, negative = inhibition, actives largely listed as inhibitors. hit rate 4.4% among 360,000. AID 504333, 2011; further: potency means the concentration at half of the fitted maximal effect; on the % scale 0 is the no-effect control and ±100 the full control effect; nearly all actives have a fitted effect of over 60% in size
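Complex of BAZ2B and biotin-H3K14Ac (50 nM apiece) forms over 30 min at RT, then faces library compounds up to 110 uM for another 30 min; AlphaScreen beads added, 20 min dark incubation, luminescence read.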
CtBP-E1A inh = qHTS Assay for Inhibitors of the CtBP/E1A Interaction | hit rate 0.49% among 340,000 | CtBP / adenovirus E1A interaction (AlphaScreen) | activity change, % (test concentration not listed) | AlphaScreen GST-E1A/His-CtBP binding, 1536-well; stronger effect = lower value | AID 651724, 2012; in the data active means activity change below about -65%; inconclusive means mostly about -30% to -63%; further: on the % scale 0 is the no-effect control and ±100 the full control effect
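AlphaScreen with 125 nM GST-E1A and 125 nM His-CtBP (5X stocks) in Tris pH 8.0, 300 mM NaCl, BSA, Tween 20, TCEP. Compounds preincubated 2 h at 37 deg C, then glutathione donor/nickel acceptor beads added for 1 h at 37 deg C in dark.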
JMJD2A Tudor = qHTS Assay for Inhibitors of JMJD2A-Tudor Domain; Lysine-specific demethylase 4A (Homo sapiens), O75164; AlphaScreen JMJD2A-Tudor / H3K4me3 peptide binding; Potency, µM (top dose mostly 114 µM), inactives show at the highest dose activity change, negative = inhibition, hits mostly inhibitors; hit rate 4.4% among 390,000; AID 504339, 2011; further: potency means the concentration at half of the fitted maximal effect; on the % scale 0 is the no-effect control and ±100 the full control effect; nearly all actives have a fitted effect of over 50% in size
Target sequence (O75164 whole entry, looked up, the tested form may be a part): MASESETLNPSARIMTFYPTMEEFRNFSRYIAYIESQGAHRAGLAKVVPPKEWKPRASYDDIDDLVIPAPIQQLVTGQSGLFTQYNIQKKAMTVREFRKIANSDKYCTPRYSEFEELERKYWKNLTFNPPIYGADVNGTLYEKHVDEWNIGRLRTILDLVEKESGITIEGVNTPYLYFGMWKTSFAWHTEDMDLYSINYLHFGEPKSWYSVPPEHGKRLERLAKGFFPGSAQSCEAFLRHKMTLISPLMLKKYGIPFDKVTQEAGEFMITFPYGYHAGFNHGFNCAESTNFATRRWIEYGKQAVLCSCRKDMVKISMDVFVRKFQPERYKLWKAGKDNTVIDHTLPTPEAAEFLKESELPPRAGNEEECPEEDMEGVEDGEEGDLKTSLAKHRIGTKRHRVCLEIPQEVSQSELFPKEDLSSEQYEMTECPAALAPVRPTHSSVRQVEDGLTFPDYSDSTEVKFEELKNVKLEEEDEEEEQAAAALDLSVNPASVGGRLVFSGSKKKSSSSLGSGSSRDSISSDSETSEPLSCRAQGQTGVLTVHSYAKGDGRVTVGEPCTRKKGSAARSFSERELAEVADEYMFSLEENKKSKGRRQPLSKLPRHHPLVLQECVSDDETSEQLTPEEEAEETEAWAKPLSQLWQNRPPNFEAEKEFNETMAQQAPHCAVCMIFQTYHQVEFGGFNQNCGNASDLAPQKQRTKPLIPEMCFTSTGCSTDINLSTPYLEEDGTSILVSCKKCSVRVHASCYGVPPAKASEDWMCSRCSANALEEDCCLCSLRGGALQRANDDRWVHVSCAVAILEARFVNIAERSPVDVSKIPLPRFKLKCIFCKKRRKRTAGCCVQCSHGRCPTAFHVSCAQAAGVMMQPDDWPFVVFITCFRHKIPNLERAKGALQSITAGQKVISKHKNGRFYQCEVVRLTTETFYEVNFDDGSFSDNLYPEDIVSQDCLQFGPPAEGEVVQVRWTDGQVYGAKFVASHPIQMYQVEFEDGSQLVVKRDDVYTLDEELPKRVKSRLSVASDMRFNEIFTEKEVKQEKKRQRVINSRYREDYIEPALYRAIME
Six1-Eya2 blk = qHTS Assay for Inhibitors of the Six1/Eya2 Interaction | Homeobox protein SIX1 (Homo sapiens) + Protein phosphatase EYA2 (Homo sapiens), … | AlphaScreen GST-Six1/His-Eya2 binding, biochemical; stronger effect = lower value | activity change, % (no concentration beside the values) | hit rate 0.56% among 360,000; in the data active means activity change below about -65%; inconclusive means mostly about -30% to -63%; further: on the % scale 0 is the no-effect control and ±100 the full control effect
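GST-Six1 + His-Eya2 (5X stock: 250/500 nM); Tris pH 8.0, 300 mM NaCl, 0.05% BSA, 0.02% Tween 20; GSH donor/Ni acceptor beads; 1 h 37 °C dark; AlphaScreen readout.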
G9a block = qHTS Assay for Inhibitors of Histone Lysine Methyltransferase G9a; Histone-lysine N-methyltransferase EHMT2 (Homo sapiens), Q96KQ7; G9a H3K9 monomethylation, AlphaScreen, 2 h; Potency, µM (series often up to 102 µM), for the others: at the top dose activity, negative = inhibition, actives largely listed as inhibitors; hit rate 8.8% among 350,000; further: potency means the concentration at half of the fitted maximal effect; on the % scale 0 is the no-effect control and ±100 the full control effect; nearly all actives have a fitted effect of over 75% in size
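AlphaScreen read-out: biotin-H3K9 peptide (500 nM) methylation by 20 nM enzyme with 20 uM SAM, 2 h at room temperature after 15 min compound preincubation; anti-monomethyl H3K9 antibody plus donor/acceptor beads, 10 min dark.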
* = called active by the depositor; ? = inconclusive; . = no result shown; [ ] = another dose, or the depositor's remark. Hits are enriched below; roughly 10% of the tested compounds scored in any of these assays. Unless noted, the call rests on the fitted dose curve; in most records, active means well fitted inhibition curve with a large enough effect; inconclusive means small, poorly fitted or top-dose-only effect; inactive means no such curve, though single readings can be large or run the other way.

SMILES	HP1b binding inh	BAZ2B block	CtBP-E1A inh	JMJD2A Tudor	Six1-Eya2 blk	G9a block
Cc1ccc(S(=O)(=O)NC(C(=O)Oc2ccc3c(C)c(Cl)c(=O)oc3c2)c2ccccc2)cc1 (stereo not drawn)	28.5%	-4.3%	4.3	-1.4%	-5.6	7.94µM*
Cc1ccc2c(c1)sc1nc(-c3cc4ccccc4oc3=O)cn12	25.4%	4.1%	.	-11.1%	.	?
O=C(NNC(=S)Nc1ccc(Br)cc1)c1ccccc1Br	-14.4%	-20.7%	-4.9	-22.2%	2.5	7.94µM*
O=C(c1ccccc1O)N(Cc1ccccc1)Cc1ccccc1	.	.	.	-34.7%	.	.
Cc1sc(N/N=C/c2cccnc2)nc1-c1ccccc1	-6.8%	?	-14.1	50.1µM*	-15.5	.
CC(=O)c1cccc(NC(=O)Cn2ccn3nc(-c4ccccc4)cc3c2=O)c1	9.9%	-2.0%	.	-4.0%	.	15.5%[59 µM]
Cc1cc(=O)c2c(C)ccc(C)c2[nH]1	23.1%	-3.0%	.	-10.9%	2.3	25.1%
Cc1conc1NC(c1cccs1)c1ccc2cccnc2c1O (stereo not drawn)	.	25.1µM*	.	.	.	28.0%[2.33 µM]
CCC(C)NCCOCCSc1ccc(Cl)cc1 (stereo not drawn)	?	79.4µM*	-2.7	3.55µM*	0.4	8.91µM*
CCCNC(=O)c1ccc(N2CCC3(CC2)CC(c2ccccc2)=NO3)c(NC(=O)c2cccc(OC)c2)c1	22.9%	?	-25.9	56.2µM*	1.4	44.7µM*
COc1ccc(N2CCN(CC(O)COc3ccc(C(C)C)c(C)c3)CC2)cc1 (stereo not drawn)	5.0%	-38.3%	.	?	.	6.31µM*
COc1cc(/C=N/NC(=O)CCn2cnc(-c3ccccc3)c2-c2ccccc2)ccc1O	?	44.7µM*	?	56.2µM*	?	44.7µM*
COCCCNS(=O)(=O)c1cc(-c2onc(C)c2C)ccc1OC	45.7%	-11.8%	.	-12.0%	.	-23.4%[59 µM]
COc1ncc2ncc(=O)n(CCC#N)c2n1	.	.	.	.	.	-2.2%[12.7 µM]
CCCCC(=O)NC(=S)Nc1c(C)cc(Br)cc1C	26.0%	-22.1%	.	?	3.9	10µM*
COc1ccc(-c2csc(NC(=O)Cc3cccc4ccccc34)c2C(=O)O)cc1	32.1%	?	-67.1*	-11.5%	-67.4*	-45.6%
O=c1[nH]c(SCc2ccc(F)cc2Cl)nc2ccccc12	28.7%	-6.6%	-23.4	-14.0%	0.9	-9.6%
Cc1ccc(CN2COc3c(Cl)cc4c(-c5ccccc5)cc(=O)oc4c3C2)cc1	66.5%	-2.1%	.	-9.7%	.	4.3%[59 µM]
CCC1COCCS(=O)(=O)N1Cc1cccc(C(F)(F)F)c1 (stereo not drawn)	41.5%	10.7%	-6.5	-2.1%	12.0	26.7%
CC(C)(C)c1csc(NC(=O)Cn2c(=O)oc3ccccc32)n1	-27.5%	-20.4%	-4.9	6.2%	-5.0	11.2µM*
COc1cc(Nc2nc3c(N)cc(C(F)(F)F)cc3nc2-c2ccccc2)cc(OC)c1OC	0.7%	.	3.8	-19.4%	-1.9	.
COc1cccc(Nc2nc(-c3sc(NC(=O)c4ccccc4)nc3C)cs2)c1	?	?	-0.3	79.4µM*	-3.7	50.1µM*
COc1cc2c(=O)n(Cc3ccccc3Cl)c(=O)n(CC(=O)Nc3ccccc3)c2cc1OC	23.1%	-13.9%	.	-11.3%	.	-23.7%[59 µM]
CC(Oc1ccccc1Cl)C(=O)Nc1ccc(S(=O)(=O)N2CCN(C)CC2)cc1 (stereo not drawn)	-16.1%[57 µM]	.	3.4	50.1µM*	18.7	.
CC(C)CC(=O)NC(=S)Nc1ccc(N2CCOCC2)c(Cl)c1	21.7%	-33.5%	-1.9	-6.3%	-5.9	11.2µM*
SMILES	HP1b binding inh	BAZ2B block	CtBP-E1A inh	JMJD2A Tudor	Six1-Eya2 blk	G9a block
O=C(NCC1CCN(c2ccc(S(=O)(=O)N3CCOCC3)cc2)CC1)c1cccc(Cl)c1	10.8%	56.2µM*	-1.4	-16.6%	0.2	-17.6%
CC(=O)N1CCN(c2ccc(NCc3cccc(C)c3)cc2)CC1	-12.4%	?	.	?	.	?
CCCNC(=O)CN1C(=O)COc2ccc(S(=O)(=O)N3CC(C)CC(C)C3)cc21 (stereo not drawn)	24.2%	-0.5%	7.9	-3.4%	0.0	31.6µM*
CCN(CC)C1=CC(=[N+]2CCCC2)CC(C)(C)C1	2.2%	-1.1%	-5.5	0.7%	13.2	39.8µM*
Cc1cc(=O)oc2c(C)c(OCC(=O)NCC3CCC(C(=O)O)CC3)ccc12 (stereo not drawn)	-7.8%	8.3%	4.4	-16.3%	5.6	.
Cc1cccc(N2CCN(Cc3nc(-c4cccc(Oc5ccccc5)c4)oc3C)CC2)n1	?	?	.	44.7µM*	-24.2	39.8µM*
O=C(Cn1nnc(-c2ccccc2)n1)N/N=C/c1cccc([N+](=O)[O-])c1O	29.0%	44.7µM*	?	?	?	3.6%
CCC(C)NC(=O)c1ccc2c(c1)N(Cc1ccccc1)C(=O)c1ccccc1S2(=O)=O (stereo not drawn)	31.2%	-4.0%	.	-14.5%	.	1.0%[59 µM]
CCCc1cc(=O)oc2cc(C)cc(OCC(=O)N3CCC(C(N)=O)CC3)c12	33.6%	-3.2%	6.9	-14.3%	7.0	11.6%[12.7 µM]
CCc1cccc(C)c1NC(=O)CN1C(=O)c2c(c3ccccc3n2C)C1c1ccc(OC)cc1 (stereo not drawn)	21.0%	-3.3%	.	-16.2%	.	-2.4%[59 µM]
COc1ccccc1C(=O)N/C(=C\c1ccc(Br)cc1)C(=O)N1CCCC1	-3.0%	-16.1%	4.6	-15.2%	10.1	-7.9%
COCCNC(=O)NC(=O)COC(=O)c1cc([N+](=O)[O-])ccc1Sc1nc(C)cs1	7.3%	-7.4%	-2.5	-9.9%	-4.6	?
COc1ccccc1CN1C(=O)C(C)ON=C1c1ccccc1F (stereo not drawn)	.	.	7.0	.	-0.6	.
COc1cccc(N2CCN(C(=O)c3cccc(NC(=O)c4nsc5ccccc45)c3)CC2)c1	-2.7%[57 µM]	-12.2%	.	-35.1%	.	-32.1%[59 µM]
